# Bioassay records deposited in PubChem by National Center for Advancing Translational Sciences (NCATS).
# HT1080-NT tox: kills 2HG-producing HT-1080-NT fibrosarcoma cells; HT-1080-NT fibrosarcoma viability, CellTiter-Glo ATP luminescence, 48 h; Potency, µM (series often up to 46.1 µM), without a hit: at the highest dose activity, negative = less viability, usual class: cytotoxic; 1.6% of 360,000 active;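 note: NT is the 2HG producing partner of a matched IDH1 knockdown line; potency is the fitted concentration of half-maximal effect; 0% = DMSO-treated cells and -100% = media-only wells without cells; nearly all actives have a fitted effect of over 55% in size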
#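 HT-1080-NT; 750 cells/well; 5% FBS RPMI; 48 h compound, 37 degrees C; CellTiter-Glo luminescence; curve fitting and curve-class assignment.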
# DT40 TDP1 CPT: growth inhibition of DT40 Tdp1-/-;hTDP1 cells with camptothecin (screen for TDP1 inhibitors); Potency, µM (titrated, usually from 46.2 µM), inactives show top-dose activity change, negative = growth inhibition, usual class: inhibitors; chicken DT40 Tdp1-/-;hTDP1 cells + 20 nM CPT, ATP luminescence, 48 h; 12% of 420,000 active; note: potency is the fitted concentration of half-maximal effect; nearly all actives have a fitted effect of over 55% in size
#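 Chicken DT40 Tdp1-/- cells complemented with human TDP1, 400 cells/well, exposed to compounds plus 20 nM camptothecin for at least 48 h at 37 C; viability read as ATP content by CellTiter-Glo luminescence.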
# DT40 TDP1 no CPT: qHTS for Inhibitors of human tyrosyl-DNA phosphodiesterase 1 (TDP1): qHTS in cells in absence of CPT | DT40 Tdp1-/- hTDP1 cells, no CPT, ATP luminescence, 48 h | Potency, µM (top dose mostly 46.2 µM), for inactives: at the top dose activity change, negative = growth inhibition, most hits filed as inhibitors | AID 686978, 2013 | 15% of 420,000 active; note: potency is the fitted concentration of half-maximal effect; nearly all actives have a fitted effect of over 55% in size
#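 Camptothecin absent (DMSO only). Human TDP1-complemented DT40 knockout cells, 400 cells/well, 37 °C for minimum 48 hr; ATP measured via CellTiter-Glo, 30 min dark incubation, luminescence.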
# IL-1B inflam inh: blocks inflammasome-driven IL-1 beta release. THP-1 LPS/ATP IL-1B secretion, AlphaLISA, 16 h; stronger effect = lower value. activity change, % at 57.5 µM. 4.7% of 360,000 active; in the data active = activity change below about -50%; inconclusive = mostly about -30% to -49%
#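 Secreted IL-1B measured by AlphaLISA bead assay after 16 h compound exposure of THP-1 cells; compounds (final up to 57.5 uM) added 1 h before LPS (250 ng/mL) and ATP (1.25 mM) stimulation; lower signal means less secretion.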
# HT1080 IDH1KD tx: kills HT-1080 cells with IDH1 knockdown | 2% of 360,000 active | Potency, µM (highest dose often 46.1 µM), without a hit: at the top dose activity, negative = toxicity, actives largely listed as cytotoxic | HT-1080 IDH1 knockdown viability, ATP luminescence, 48 h | AID 686971;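 note: potency is the fitted concentration of half-maximal effect; 0% = DMSO wells and -100% = cell-free medium wells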
#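 Viability of IDH1-knockdown HT-1080 fibrosarcoma cells was assessed by CellTiter-Glo after 48 h at 37 °C with titrated compound; concentration-effect curves were classified by fit quality and response size.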
# Starred values were filed as active, the others as inactive; i = inactive; ? = inconclusive; nt = not tested or not shown. In the library only some 19% were active in any assay of this set; here they are far more common. Unless noted, calls come from the whole dose curve; as a rule, active = well fitted curve in the direction sought with a large enough effect; inconclusive = small, poorly fitted or top-dose-only effect, or another doubt; inactive = no such curve, though single readings can be large; an effect the other way counts as inactive or inconclusive. Unless noted, % is set by controls: 0 for no effect and ±100 for the full control effect.
SMILES,HT1080-NT tox,DT40 TDP1 CPT,DT40 TDP1 no CPT,IL-1B inflam inh,HT1080 IDH1KD tx
COc1ccc(-c2c(C)c3ccc(O)cc3oc2=O)cc1OC,1%,6%,-23%,28,2%
CC(C)c1ccc2[nH]c3c(c2c1)CCCC3=O,21µM*,3%,-22%,-5,?
C=C1C=C(C)n2ncc(C(=O)Nc3ccc(F)cc3F)c2N1,nt,1%,4%,nt,nt
CCN(CC)CCCNC(=O)c1cc(-c2ccccc2)c(N2CCCCC2)s1,?,?,15µM*,-10,?
CCOC1=C2CN(S(=O)(=O)c3ccc(C)cc3)[C@H](c3cccc(Cl)c3)C[C@H]2[C@H]2C(=O)N(c3ccccc3)C(=O)[C@H]2C1,12%,-11%,-12%,-17,12%
CCn1c(=O)c2sccc2n2c(CCCC(=O)N3CCN(c4cc(Cl)ccc4C)CC3)nnc12,nt,12µM*,8.2µM*,nt,nt
Cc1cc(=O)[nH]c2nnc(SCCC(C)C)n12,nt,8%,-10%,nt,nt
O=C(Nc1cccc(-n2cccn2)c1)C1CCCN(Cc2ccc(C#CCCO)cc2)C1 (configuration not stated),0%,?,21µM*,i,-19%
CCN1C(=O)c2ccccc2Sc2ccc(C(=O)NC(C)C)cc21,4%,1%,0%,0,9%
O=C(NC(NC(=S)Nc1ccccc1O)C(Cl)(Cl)Cl)c1ccco1 (configuration not stated),-1%,?,18µM*,-8,-1%
O=C(NCc1ccc(F)cc1)C1CC(=O)N(C2CCCCCCC2)C1 (configuration not stated),6%,0%,0%,0,11%
CCOC(=O)c1cccc(N)c1,nt,-18%,-10%,nt,nt
CC(C)(C)Nc1nc(N2CCCC2)nc(N2CCCC2)n1,0%,?,16µM*,53,-15%
COC(=O)c1ccc(CSc2nnc(C)s2)cc1,9%,12µM*,10µM*,0,13%
CC(NC(=O)CCc1nnc(-c2ccc(-c3ccccc3)cc2)o1)c1nccs1 (configuration not stated),0%,26µM*,21µM*,-15,-1%
Cn1cc(C(=O)NCCc2ccccc2)c(=O)c2cc(S(=O)(=O)N3CCCCCC3)ccc21,nt,-15%,?,nt,nt
Cc1cccc(C(=O)N(c2ccccn2)C(C)c2ccco2)c1 (configuration not stated),10%,?,?,11,4%
COc1ccc2c(C#N)c3ccccn3c2c1,-1%,?,23µM*,-9,1%
O=[N+]([O-])c1ccc(NC(=S)NCc2ccncc2)cc1,-21%,-20%,?,12,-6%
Cc1ccc(C(C)C)c(OCC(O)CN(C)Cc2ccccc2)c1 (configuration not stated),?,23µM*,?,-85*,?
O=C(CC1N=C2c3ccccc3N=C(SCc3ccccc3F)N2C1=O)NCc1ccc2c(c1)OCO2 (configuration not stated),nt,18µM*,?,nt,nt
NC(=S)N=Nc1c(O)[nH]c2cc(F)c(F)cc12,16%,-10%,?,0,9%
CC1CCN(c2nc3c(c(=O)n(C)c(=O)n3C)n2CCSc2nc3ccccc3s2)CC1,-7%,10µM*,21µM*,17,-10%
CCCn1c(=O)c2ccccc2n2c(SCC(=O)NCc3cccs3)nnc12,2%,?,15µM*,-3,4%
CCc1ccc(NC(=O)NCC2CCN(Cc3cccc(Cl)c3)CC2)cc1,?,?,13µM*,-17,-7%
SMILES,HT1080-NT tox,DT40 TDP1 CPT,DT40 TDP1 no CPT,IL-1B inflam inh,HT1080 IDH1KD tx
CC(C)Cn1c(N)c(C(=O)CSc2nnc(C3CC3)n2C2CC2)c(=O)n(C)c1=O,0%,-8%,-29%,2,-7%
CCOC(=O)C1CCN(C(=O)C2(NC(=O)Nc3ccc(F)cc3F)CCCCC2)CC1,-14%,5%,-9%,-128*,-7%
CC[C@@H]1CCCCc2ccccc2[C@@H](C(=O)C[C@@H](O)CC(C)=O)OC1=O,16%,-14%,-19%,-8,10%
CC(C)(C)C(=O)Cn1ncc(N2CCCC2)c(Br)c1=O,3%,10%,-13%,8,3%
CCNC(=O)C1CCCN(c2nc(C)cc(C)n2)C1 (configuration not stated),-24%,2%,4%,0,7%
Cc1ncc(CO)c(/C=N/Nc2ccc(C(F)(F)F)cn2)c1O,-30%,4.1µM*,3.7µM*,63,?
O=C(COc1ccccc1-c1ccccc1)NCCN1C(=O)S/C(=C\c2cccnc2)C1=O,-16%,16µM*,16µM*,-1,-19%
CCCN(CC(=O)Nc1ccccc1C)C(=O)/C=C/c1cccs1,11%,-9%,-27%,-16,18%
CCc1cccc(C)c1NC(=O)CN1CCCN(Cc2ccccc2Cl)S1(=O)=O,nt,?,23µM*,nt,nt
C=CCOC(=O)C1=C(C)NC(SCC(=O)N(CC)CC)=C(C#N)C1c1ccccc1 (configuration not stated),-22%,21µM*,21µM*,-51*,?
CC(=O)OC(C)(C)/C=C/C(=O)[C@](C)(O)C1[C@H](O)C[C@@]2(C)C3CC=C4C(C=C(O[C@@H]5O[C@H](CO)[C@@H](O)[C@H](O)[C@H]5O)C(=O)C4(C)C)[C@]3(C)C(=O)C[C@]12C (some centres not stated),?,1.6µM*,1.8µM*,-16,23µM*
CCc1ccc2oc(C(=O)Nc3cc(C)ccc3C)cc(=O)c2c1,nt,-7%,-22%,nt,nt
Cc1cc(C)c2nc(NNC(=O)c3ccc(S(=O)(=O)N4CC(C)CC(C)C4)cc3)sc2c1 (configuration not stated),?,5.8µM*,5.8µM*,104,12µM*
COc1ccc(C(=O)CC(=O)C(=O)Nc2cccc(C(C)=O)c2)cc1,5%,4%,?,26,8%
O=C(O)CCCn1cc(NC(=O)COc2ccc([N+](=O)[O-])cc2)cn1,5%,-4%,-9%,-8,5%
CCCCOC(=O)c1ccc(NC(=O)C(=O)CC(=O)c2ccc(OC)cc2)cc1,-5%,16µM*,16µM*,-4,-21%
Cc1cccc(Cn2c(SCc3ccc(C(=O)N4CCCCCC4)cc3)nc3ccncc32)c1,nt,-122%,?,nt,nt
